These results are taken from PubChem BioAssay (Tox21).

Inconclusive results are not listed. A number with no mark means an inactive call. The source made the active and inactive calls. Unless noted, the call rests on the fitted dose curve; in most records, active means well fitted curve in the direction sought with a large enough effect in the repeat runs; inconclusive means weak or mixed curves; inactive means no such curve, though single readings can be large; an effect the other way counts as inactive or inconclusive.

Assay [1] in a line: qHTS assay to identify small molecule antagonists of the thyroid receptor (TR) signaling pathway - cell viability counter screen (AID 743064). Further: nearly all actives have a fitted effect of over 50% in size. Further: potency means the concentration at half of the fitted maximal effect. The settings on record: GH3.TRE-Luc viability, CellTiter-Fluor, 24 h; series mostly up to 70.3 µM. The method in brief:
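Same-well viability check: GH3.TRE-Luc cells stimulated with 1 nM T3 alongside test compound for 23.5 h, followed by CellTiter-Fluor fluorescence.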
Background: Quantitative high-throughput screening tests each substance at several concentrations.

Assay [2] deals with thyroid hormone receptor (rat, GH3 cells). Briefly: qHTS assay to identify small molecule agonists of the thyroid receptor (TR) signaling pathway (AID 743066; calls by dose curve). The settings on record: GH3.TRE-Luc cells, TR agonist luciferase, 24 h; series mostly up to 83.9 µM.
Assay [3] can be described thus: qHTS assay to identify small molecule antagonists of the estrogen receptor alpha (ER-alpha) signaling pathway - cell viability counter screen (AID 743074; calls by dose curve;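 further: HEK293 cells carrying ER-alpha-UAS-bla reporter stimulated with 17beta-estradiol; nearly all actives have a fitted effect of over 45% in size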). The settings on record: ERalpha-bla HEK293 viability, CellTiter-Glo luminescence, 18 h; series mostly up to 69.4 µM.
The nature of assay [4]: qHTS assay to identify small molecule antagonists of the estrogen receptor alpha (ER-alpha) signaling pathway using the BG1 cell line - cell viability counter screen (AID 743081).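 Further: compound given together with 17beta-estradiol as the ER stimulus; nearly all actives have a fitted effect of over 45% in size.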 The settings on record: BG1Luc4E2 viability, CellTiter-Fluor, 22 h; series mostly up to 70.3 µM.
Another assay has as its target Aromatase (Homo sapiens) (UniProt P11511). Nature of the assay: qHTS assay to identify aromatase inhibitors (AID 743083). Further: nearly all actives have a fitted effect of over 55% in size. Conditions: MCF-7 aro ERE, testosterone-driven ERE luciferase, 24 h; series mostly up to 70.3 µM.
The nature of assay [5]: qHTS assay to identify aromatase inhibitors - cell viability counter screen (AID 743084).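 Further: cells stimulated with testosterone during compound exposure; nearly all actives have a fitted effect of over 55% in size.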 Conditions: MCF-7 aro ERE viability, CellTiter-Fluor, 24 h; series mostly up to 70.3 µM.
In assay [6] the target is Aryl hydrocarbon receptor (Homo sapiens) (UniProt P35869). Nature of the assay: qHTS assay to identify small molecule that activate the aryl hydrocarbon receptor (AhR) signaling pathway (AID 743085). Further: nearly all actives have a fitted effect of over 15% in size. Further: potency means the concentration at half of the fitted maximal effect.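 On activation: HG2L7.5c1 human HepG2 liver cells with stably integrated DRE-driven firefly reporter.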 The settings on record: HepG2 AhR-luc (HG2L7.5c1), luciferase, 24 h; series mostly up to 70.3 µM. The method, boiled down:
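Reporter assay in engineered HepG2 line HG2L7.5c1, whose plasmid carries twenty dioxin responsive elements upstream of firefly luciferase. Treatment lasted 24 h at 37C; ONE-Glo luminescence gauged induction.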

Assay [7] in a line: qHTS assay to identify small molecule that activate the aryl hydrocarbon receptor (AhR) signaling pathway - cell viability counter screen (AID 743086).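 Further: HepG2 liver cells carrying the AhR DRE luciferase reporter; nearly all actives have a fitted effect of over 45% in size.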 The settings on record: HepG2-AhR-luc viability, CellTiter-Fluor, 24 h; series mostly up to 70.3 µM. The method, boiled down:
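Cytotoxicity counter screen: CellTiter-Fluor signal (30 min, 37 C) in 4000 HepG2 cells/well carrying the DRE-luciferase reporter, following 24 h compound exposure at 37 C.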

Assay [8] is described as follows: qHTS assay to identify small molecule antagonists of the peroxisome proliferator-activated receptor gamma (PPARg) signaling pathway - cell viability counter screen (AID 743194). Further: nearly all actives have a fitted effect of over 55% in size. The settings on record: PPARg-bla HEK293H viability, CellTiter-Glo luminescence, 17 h, co-treated with 50 nM rosiglitazone; series mostly up to 62.6 µM. The method in brief:
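Viability was measured as CellTiter-Glo luminescence in GeneBLAzer PPARg UAS-bla HEK293H cells. These cells had been exposed 17 h at 37 C to compounds together with rosiglitazone at 50 nM final, with the beta-lactamase readout taken in the same wells.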

Assay [9] is described as follows: qHTS assay for small molecule agonists of the antioxidant response element (ARE) signaling pathway (AID 743202; active means well fitted activation curve with a large enough effect in the signal ratio in the repeat runs, not every such curve was filed as active; the % refers to the signal ratio; further: potency means the concentration at half of the fitted maximal effect). Conditions: HepG2 ARE-bla reporter, beta-lactamase FRET, 16 h; series mostly up to 73.3 µM. The method, boiled down:
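Quantitative high-throughput format in HepG2 cells bearing an integrated ARE-beta-lactamase reporter. Compound exposure lasted 16 h at 37 C, and fluorescence was read 2 h after adding LiveBLAzer B/G substrate at room temperature.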

Assay [10] can be described thus: qHTS assay for small molecule agonists of the antioxidant response element (ARE) signaling pathway - cell viability counter screen (AID 743203; calls by dose curve; further: nearly all actives have a fitted effect of over 55% in size). The settings on record: ARE-bla HepG2 viability, CellTiter-Glo luminescence, 16 h; series mostly up to 73.3 µM. The method in brief:
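ARE-bla HepG2 cells were plated, rested 5 h at 37C/5% CO2, then exposed to compounds in DMSO for 16 h. Viability was read as CellTiter-Glo luminescence after 30 min at room temperature, in the same wells as the ARE screen.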

A short description of assay [11]: qHTS assay for small molecule activators of the heat shock response signaling pathway - cell viability counter screen (AID 743209). Further: nearly all actives have a fitted effect of over 50% in size. The settings on record: HSE-bla HeLa viability, CellTiter-Glo luminescence, 5 h; series mostly up to 62.6 µM. The method in brief:
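HSE-bla HeLa cells plated overnight, then exposed to Tox21 compounds (23 nL in DMSO) for 5 h at 37 C. After the bla reporter read, CellTiter-Glo was added in the same wells and luminescence read after 30 min at room temperature.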

The nature of assay [12]: qHTS assay for small molecule activators of the heat shock response signaling pathway (AID 743210; active means well fitted activation curve with a large enough effect in the signal ratio in the repeat runs, with a control signal flat, not every such curve was filed as active; the % refers to the signal ratio;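 further: HeLa cells with beta-lactamase reporter driven by heat shock elements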). The settings on record: HeLa HSE-bla reporter, beta-lactamase ratio, 5 h; series mostly up to 62.6 µM. The method, boiled down: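 HeLa HSE-bla cells, overnight plating; cpd in DMSO 5 h, 37 C; LiveBLAzer B/G FRET substrate 2.5 h RT; fluorescence intensity read.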
The target in assay [13] is Peroxisome proliferator-activated receptor gamma (Homo sapiens) (UniProt P37231). Briefly: qHTS assay to identify small molecule agonists of the peroxisome proliferator-activated receptor gamma (PPARg) signaling pathway (AID 743094; active means well fitted activation curve with a large enough effect in the signal ratio in the repeat runs, not every such curve was filed as active; the % refers to the signal ratio). Conditions: HEK293H PPARg-UAS-bla, beta-lactamase FRET ratio, 17 h; series mostly up to 57 µM. The method, boiled down:
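GeneBLAzer PPARg UAS-bla HEK293H cells were plated, rested 5 h, then exposed to compounds for 17 h at 37C. Beta-lactamase activity was read by LiveBLAzer B/G FRET substrate fluorescence after 1 h at room temperature.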

Assay [14] shares this target. Nature of the assay: qHTS assay to identify small molecule antagonists of the peroxisome proliferator-activated receptor gamma (PPARg) signaling pathway (AID 743191; calls by dose curve; further: nearly all actives have a fitted effect of over 30% in size). The settings on record: HEK293H PPARg-UAS-bla, beta-lactamase ratio, antagonist, 17 h; series mostly up to 62.6 µM. The method, boiled down: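 Beta-lactamase reporter under UAS control in HEK293H PPARg-bla cells; compound treatment 17 h at 37C. Read-out: fluorescence intensity after 1 h room-temperature incubation with LiveBLAzer B/G FRET substrate.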

The target of assay [15] is Estrogen receptor (Homo sapiens) (UniProt P03372). Nature of the assay: qHTS assay to identify small molecule antagonists of the estrogen receptor alpha (ER-alpha) signaling pathway (AID 743069; active means well fitted curve in the direction sought with a large enough effect in the signal ratio in the repeat runs, not every such curve was filed as active; the % refers to the signal ratio). The settings on record: HEK293 ER-alpha-UAS-bla, beta-lactamase ratio, antagonist mode; series mostly up to 69.4 µM. The method, boiled down: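 ER-alpha-UAS-bla GripTite HEK293 line; 2% charcoal-stripped FBS overnight; plated, 4 hr 37C/5% CO2; cpd in DMSO + 17beta-estradiol, 18 hr 37C; LiveBLAzer B/G FRET substrate 2 hr RT; fluorescence intensity.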
Chain of Estrogen receptor (Homo sapiens) (P03372 whole entry, looked up): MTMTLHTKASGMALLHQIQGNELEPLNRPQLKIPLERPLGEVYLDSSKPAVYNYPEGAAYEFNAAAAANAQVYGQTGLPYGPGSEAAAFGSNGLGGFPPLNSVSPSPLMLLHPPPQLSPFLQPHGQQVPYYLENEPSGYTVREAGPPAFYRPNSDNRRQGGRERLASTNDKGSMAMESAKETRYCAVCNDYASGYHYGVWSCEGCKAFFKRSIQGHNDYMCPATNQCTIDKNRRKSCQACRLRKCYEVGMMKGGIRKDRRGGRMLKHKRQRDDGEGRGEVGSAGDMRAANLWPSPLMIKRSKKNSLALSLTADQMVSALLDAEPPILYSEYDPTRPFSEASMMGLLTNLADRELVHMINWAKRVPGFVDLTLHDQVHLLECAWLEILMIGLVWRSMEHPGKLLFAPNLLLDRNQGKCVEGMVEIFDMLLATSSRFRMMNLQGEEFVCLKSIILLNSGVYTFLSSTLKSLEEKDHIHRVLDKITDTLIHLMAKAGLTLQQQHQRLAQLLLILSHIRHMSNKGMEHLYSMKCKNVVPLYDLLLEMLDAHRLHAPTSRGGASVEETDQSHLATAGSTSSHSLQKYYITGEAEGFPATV

For assay [16] the target is unchanged. Nature of the assay: qHTS assay to identify small molecule agonists of the estrogen receptor alpha (ER-alpha) signaling pathway (AID 743075; calls by dose curve;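 further: HEK293 GripTite cells with ER-alpha and UAS-driven beta-lactamase reporter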). Conditions: HEK293 ER-alpha-UAS-bla, beta-lactamase FRET ratio, 18 h; series mostly up to 70.1 µM.
The nature of assay [17]: qHTS assay to identify small molecule antagonists of the estrogen receptor alpha (ER-alpha) signaling pathway using the BG1 cell line (AID 743080; calls by dose curve; further: nearly all actives have a fitted effect of over 25% in size). Conditions: BG1Luc4E2 ERE-luciferase antagonist mode, luminescence; series mostly up to 70.3 µM. The method, boiled down: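 Antagonist mode: compounds in DMSO were pinned onto BG1-Luc-4E2 cells alongside 17beta-estradiol agonist, incubated 21.5 h, and ERE-driven luciferase measured with ONE-Glo. Cytotoxicity was multiplexed using CellTiter-Fluor fluorescence.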

Assay [18] deals with Estrogen receptor (Homo sapiens) (UniProt P03372). Nature of the assay: qHTS assay to identify small molecule agonists of the estrogen receptor alpha (ER-alpha) signaling pathway using the BG1 cell line (AID 743079). Further: nearly all actives have a fitted effect of over 20% in size. The settings on record: BG1Luc4E2 cells, ERE-luciferase agonist, 22 h; series mostly up to 70.3 µM.
On the % scale 0 is the no-effect control and ±100 the full control effect.

Chain of Peroxisome proliferator-activated receptor gamma (Homo sapiens) (P37231 whole entry, looked up): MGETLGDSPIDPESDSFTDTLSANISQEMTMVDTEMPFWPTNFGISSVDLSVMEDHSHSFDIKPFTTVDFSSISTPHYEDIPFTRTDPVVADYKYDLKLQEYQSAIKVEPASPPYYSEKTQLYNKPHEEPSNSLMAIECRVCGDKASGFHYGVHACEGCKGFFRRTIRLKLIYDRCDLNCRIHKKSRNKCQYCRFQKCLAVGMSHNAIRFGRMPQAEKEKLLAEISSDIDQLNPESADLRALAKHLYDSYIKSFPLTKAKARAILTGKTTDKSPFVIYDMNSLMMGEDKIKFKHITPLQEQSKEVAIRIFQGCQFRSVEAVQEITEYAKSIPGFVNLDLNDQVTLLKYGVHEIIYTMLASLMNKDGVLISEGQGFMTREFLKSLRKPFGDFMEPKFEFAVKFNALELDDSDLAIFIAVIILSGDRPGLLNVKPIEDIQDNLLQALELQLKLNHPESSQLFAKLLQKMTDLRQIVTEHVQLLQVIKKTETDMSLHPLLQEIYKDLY
Chain of Aromatase (Homo sapiens) (P11511 whole entry, looked up): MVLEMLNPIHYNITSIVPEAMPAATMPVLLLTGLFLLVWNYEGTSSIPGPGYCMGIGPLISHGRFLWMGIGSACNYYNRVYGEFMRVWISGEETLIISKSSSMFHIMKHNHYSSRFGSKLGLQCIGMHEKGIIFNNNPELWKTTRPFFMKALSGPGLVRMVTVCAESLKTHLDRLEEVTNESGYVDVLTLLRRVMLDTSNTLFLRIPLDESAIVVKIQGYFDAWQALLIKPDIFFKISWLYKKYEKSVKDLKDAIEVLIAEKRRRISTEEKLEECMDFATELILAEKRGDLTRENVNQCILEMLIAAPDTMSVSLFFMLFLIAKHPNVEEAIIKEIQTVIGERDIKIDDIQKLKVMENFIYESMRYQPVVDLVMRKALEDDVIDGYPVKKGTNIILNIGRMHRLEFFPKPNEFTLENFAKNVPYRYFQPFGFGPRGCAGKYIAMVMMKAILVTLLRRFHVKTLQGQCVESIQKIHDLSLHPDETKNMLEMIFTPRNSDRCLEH
Chain of Aryl hydrocarbon receptor (Homo sapiens) (P35869 whole entry, looked up): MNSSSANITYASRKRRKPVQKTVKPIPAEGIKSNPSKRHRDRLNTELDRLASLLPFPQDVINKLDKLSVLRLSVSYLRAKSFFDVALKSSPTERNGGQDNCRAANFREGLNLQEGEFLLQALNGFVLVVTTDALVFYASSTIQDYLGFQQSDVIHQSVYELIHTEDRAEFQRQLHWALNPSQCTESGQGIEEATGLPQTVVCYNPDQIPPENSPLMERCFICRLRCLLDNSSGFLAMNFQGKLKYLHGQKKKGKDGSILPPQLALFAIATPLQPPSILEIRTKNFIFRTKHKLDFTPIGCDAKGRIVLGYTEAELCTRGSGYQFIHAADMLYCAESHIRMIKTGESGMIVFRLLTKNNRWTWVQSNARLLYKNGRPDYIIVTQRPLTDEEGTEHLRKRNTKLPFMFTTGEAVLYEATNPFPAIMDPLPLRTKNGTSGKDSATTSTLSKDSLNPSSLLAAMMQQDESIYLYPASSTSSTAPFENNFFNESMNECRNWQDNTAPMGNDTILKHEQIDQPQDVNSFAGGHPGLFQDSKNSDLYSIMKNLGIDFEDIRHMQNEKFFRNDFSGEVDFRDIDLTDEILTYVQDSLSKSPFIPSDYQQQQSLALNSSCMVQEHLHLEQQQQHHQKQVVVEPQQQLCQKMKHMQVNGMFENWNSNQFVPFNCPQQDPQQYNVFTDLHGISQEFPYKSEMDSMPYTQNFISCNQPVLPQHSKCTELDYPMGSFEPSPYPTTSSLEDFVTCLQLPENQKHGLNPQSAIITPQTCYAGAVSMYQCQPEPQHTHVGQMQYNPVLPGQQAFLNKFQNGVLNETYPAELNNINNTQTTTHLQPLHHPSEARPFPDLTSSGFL

For `NS(=O)(=O)c1cc2c(cc1C(F)(F)F)NC(Cc1ccccc1)NS2(=O)=O` (configuration not stated), the Potency result (in [1]; in assay [2]; with Aromatase (Homo sapiens); in assay [5]; in assay [6]; in [7]) was “inactive” each time. Further, the Potency entry in assay [8] and in assay [9] was “inactive” throughout. Also, the call in assay [3], in [4], in assay [10], in [11] and in [12] was inactive.

Consider `CC(C)c1ccc2oc3nc(N)c(C(=O)O)cc3c(=O)c2c1`, for which the Potency result (in assay [1]; in assay [2]; with Aromatase (Homo sapiens); in assay [5]; in assay [7]; in assay [8]) was “inactive” throughout. Further, the molecule was classed as inactive in assay [3], in assay [4], in assay [13], in [14], in [10] and in [11]. In addition, the result in [12] was inactive. Further, the results for the Potency in assay [6] and in assay [9] were 0.841 µM (active) and 23.7 µM (active), respectively.

As for `CCCC=O`, the Potency result (in assay [1]; in assay [2]; in the assay with Aromatase (Homo sapiens); in assay [5]; in assay [6]; in [7]) was “inactive” each time. In addition, the Potency entry in [8] and in [9] was “inactive” throughout. Also, the outcome in assay [3], in assay [4], in assay [14], in assay [10], in [11] and in [12] was inactive.

`NC(=S)Nc1cccc2ccccc12`: the activity change, negative = cytotoxic in [1] was -2.02% [at 8.44 µM]. In addition, the activation in [2] was 0.336% [at 8.08 µM]; in assay [6], 0.499% [at 8.47 µM]; in assay [13], -10.4% [at 7.08 µM]; in [9] it was -5.35% [at 8.36 µM]. Besides, the activity, negative = cytotoxicity in [3] was 13.6% [at 6.72 µM]. For the same molecule, the activity change, negative = cytotoxicity in assay [4] was -0.944% [at 8.47 µM]; in assay [5], 1.26% [at 8.47 µM]; in [8] it was 9.83% [at 5.95 µM]; in assay [11] it was -5.69% [at 5.95 µM]. The activity, negative = inhibition with Aromatase (Homo sapiens) is 16.7% [at 8.47 µM]. Moreover, the viability change, negative = cytotoxic in [7] was 1.55% [at 8.47 µM]; in assay [10], 10% [at 8.36 µM].

For the molecule `Cc1c(C)n(CCN(C)C)c2ccc(C(=O)OCCN(C)C)cc12`, the Potency in assay [1] was 26.6 µM (active). Besides, the Potency entry (in [2]; in assay [15]; in assay [16]; in the assay with Aromatase (Homo sapiens); in assay [5]; in [8]) was “inactive” throughout. Also, the call in assay [3], in assay [14], in assay [10], in assay [11] and in [12] was inactive.

Consider `C=C(C)C(=O)OCCCCCCCCCCCCCCCCCC`, for which the Potency entry (in [1]; in assay [2]; in assay [15]; in assay [16]; in assay [17]; in the assay with Aromatase (Homo sapiens)) was “inactive” in each case. In addition, the Potency entry in assay [5], in assay [6], in assay [7], in assay [8] and in [9] was “inactive” in each case. Moreover, the outcome in assay [4], in assay [13], in assay [14], in [10], in [11] and in [12] was inactive.

As to `CC(C)CCCCCCN`, the Potency entry in [1], in [2], in assay [15], in [16], in assay [18] and in assay [17] was “inactive” throughout. The Potency entry (with Aromatase (Homo sapiens); in assay [6]; in [7]; in assay [8]; in assay [9]) was “inactive” in each case. For the same molecule, the molecule was called inactive in [3], in [4], in assay [13], in assay [14], in assay [10] and in assay [11]. In assay [12], the result was inactive.
